Experimental findings from PubChem BioAssay (NCATS) are described below.

Results filed as inconclusive are left out. Active and inactive are the calls of the source. The call rests on the fitted dose curve; in most records, active means well fitted activation curve with a large enough effect; inconclusive means small, poorly fitted or top-dose-only effect; inactive means flat fitted curve, though single readings scatter.

The assay is described as follows: Primary redox qHTS assay for identification of artifact compounds. (AID 1845223).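 Further: 0% = DMSO and 100% = reference compound.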 The following applies: Amplex Red/HRP redox cycling with DTT, fluorescence; series mostly up to 53.8 µM; redox activity (% of DA3003): at the top concentration. The essentials: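 Redox-cycling detection via DTT (250 uM final) oxidation coupled to Amplex Red (25 uM)/HRP (250 mU/mL) in HBSS. 15 min preincubation plus 30 min after DTT, room temperature. Ex/Em 525/598 nm; 4-parameter Hill fit against DMSO and 10 uM DA3003.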
A general note: Quantitative high-throughput screening tests each substance at several concentrations.
Take `CCC(C)(C#N)O[C@@H]1O[C@H](CO)[C@@H](O)[C@H](O)[C@H]1O` (stereo partly drawn): the “redox activity (% of DA3003)” value was -17.2% (inactive). On the same count and under the same terms, in the case of `COc1cc(CCNCc2ccccc2O)c(OC)cc1C#N` it was -0.556% (inactive); in that of `C=C(CO)C(=O)O[C@H]1C/C(C)=C/CC/C(CO)=C/[C@H]2OC(=O)C(=C)[C@H]12`, -4.72% (inactive).

Take `CN1C(=O)N(c2ccc(C#N)c(C(F)(F)F)c2)C(=O)[C@]1(CO)c1ccccc1`: the “redox activity (% of DA3003)” value is 5.65% (inactive).

Take `C[C@@](O)(COc1ccc(C#N)cc1)C(=O)Nc1ccc(C#N)c(C(F)(F)F)c1`: the “redox activity (% of DA3003)” value was -2.9% (inactive). Consider `CC12CCC3C(CCC4(O)CC(O)CCC34C=O)C1(O)CCC2C1=CC(=O)OC1` (stereo not drawn), for which the “redox activity (% of DA3003)” value is -0.433% (inactive). Still for that read-out and setting: with `OCCCCC#Cc1cncc(OC[C@@H]2CCN2)c1` the figure was -4.53% (inactive); with `COC(=O)C1(C)CCC(O)C2(C)c3c(O)cc(C(C)C)cc3C(O)C(OC(C)=O)C12` (stereo not drawn), 13.1% [at 25.6 µM] (inactive); with `CC1=C2C[C@H]3[C@@H](CC=C4C[C@@H](O)CC[C@@]43C)[C@@H]2CC[C@]12O[C@@H]1C[C@H](C)CN[C@H]1[C@H]2C`, -5.05% (inactive). Still for that read-out and setting: with `N#C[C@@H](O[C@@H]1O[C@H](CO[C@@H]2O[C@H](CO)[C@@H](O)[C@H](O)[C@H]2O)[C@@H](O)[C@H](O)[C@H]1O)c1ccccc1` the figure was -10% [at 25.6 µM] (inactive); with `COC1CC(O[C@H]2CC[C@]3(C=O)C4CC[C@]5(C)[C@@H](C6=CC(=O)OC6)CC[C@]5(O)[C@@H]4CC[C@]3(O)C2)OC(C)C1O[C@@H]1O[C@H](CO)[C@@H](O)[C@H](O)[C@H]1O` (stereo partly drawn), -9.85% [at 25.6 µM] (inactive). The same measure, in the same setting: with `C=CC(C)(O)CC/C=C(\C)C(=O)O[C@H]1[C@H](O)[C@@H](CO)O[C@@H](OC(=O)[C@]23CCC(C)(C)CC2C2=CCC4[C@@]5(C)CC[C@H](O[C@@H]6O[C@H](CO[C@@H]7OC[C@H](O)[C@H](O)[C@H]7O[C@@H]7OC[C@@H](O)[C@H](O)[C@H]7O)[C@@H](O)[C@H](O)[C@H]6O)C(C)(C)C5CC[C@@]4(C)[C@]2(C)CC3)[C@@H]1OC1OC(C)C(O[C@@H]2OC[C@@H](O)[C@H](O[C@@H]3OC[C@@H](O)[C@H](O)[C@H]3O)[C@H]2O)C(O)C1O` (stereo partly drawn) the figure was -6.27% [at 11.5 µM] (inactive). In the case of `CCc1c(C(=O)C(N)=O)c2c(OCC(=O)OC)cccc2n1Cc1ccccc1`, the “redox activity (% of DA3003)” value is 10.7% (inactive). For the molecule `Cc1cc(C(=O)CN2CCCC2)c(C)n1-c1ccc(F)cc1`, the molecule was called inactive. In the case of `COC1=CC(=O)O[C@@H](CCc2ccccc2)C1`, the “redox activity (% of DA3003)” value was -9.3% (inactive). The same measure, in the same setting: with `C=C1[C@@H]2CC[C@@]3(C)[C@H](c4ccoc4)OC(=O)C[C@]13O[C@H]1CC(=O)C(C)(C)[C@H](C(OC(C)=O)C(=O)OC)[C@]12C` (stereo partly drawn) the figure was 0.286% [at 25.6 µM] (inactive); with `COC1C(O)C(OC2CCC3(C=O)C(CCC4C3CCC3(C)C(C5=CC(=O)OC5)CCC43O)C2)OC(C)C1OC1OC(CO)C(O)C(O)C1O` (stereo not drawn), 15.4% [at 25.6 µM] (inactive).

For `C/C=C(\C)C(=O)OC1C(C)OC(OC2C(C)OC(OC3CCC4(C)C(=CCC5C4CCC4(C)C(C(C)OC6OC(COC7OC(CO)C(O)C(O)C7O)C(O)C(O)C6O)CCC54O)C3)CC2OC)C(O)C1OC` (stereo not drawn), the redox activity (% of DA3003) is -7.77% [at 11.5 µM] (inactive). As to `CCN1C[C@]2(COC(=O)c3ccccc3N3C(=O)C[C@H](C)C3=O)CC[C@H](OC)[C@@]34[C@@H]5C[C@H]6[C@H](OC)[C@@H]5[C@](O)(C[C@@H]6OC)[C@](O)([C@@H](OC)[C@H]23)[C@@H]14`, the “redox activity (% of DA3003)” value was 5.33% (inactive). Regarding `CN1CCCC1CCOC(c1cc2nccc(C(=O)O)c2[nH]1)c1ccccc1Cl` (stereo not drawn), the “redox activity (% of DA3003)” value was 14% (inactive).

Regarding `CC(N)Cc1c[nH]c2ccccc12` (stereo not drawn), the “redox activity (% of DA3003)” value was -2.51% (inactive).

With `CCN1C[C@]2(COC)[C@H](O)C[C@H](OC)[C@]34[C@@H]5C[C@]6(O)[C@H](OC(=O)c7ccccc7)[C@@H]5[C@@](O)([C@H]([C@H](OC)[C@H]23)[C@@H]14)[C@@H](O)[C@@H]6OC`, the “redox activity (% of DA3003)” value was -0.23% (inactive). `Clc1ccc(OCC2=NCCN2)cc1Cl`: the “redox activity (% of DA3003)” value was -1.76% (inactive). On the same count and under the same terms, with `CC(=O)OC1CC(O)C(C)(C)C2CC(OC(C)=O)C3(C)C(CCC4(C)C(c5ccoc5)C(=O)C5OC543)C12C` (stereo not drawn) the figure was 0.232% [at 25.6 µM] (inactive); with `CN(C)CCc1c[nH]c2ccc(CN3CCN(C)S3(=O)=O)cc12`, -4.71% (inactive); with `COc1cc2c(cc1OC)[C@@]13CCN4CC5=CCO[C@H]6CC(=O)N2[C@H]1[C@H]6[C@H]5C[C@H]43`, -0.143% [at 25.6 µM] (inactive).

With `C[C@H]1C(=O)O[C@H]2[C@H](O)[C@]34C5OC(=O)[C@]3(O[C@@H]3OC(=O)[C@H](O)C34[C@H](C(C)(C)C)[C@H]5O)C12O` (stereo partly drawn), the “redox activity (% of DA3003)” value was -18% [at 25.6 µM] (inactive). The same measure, in the same setting: with `C[C@]12CC[C@@H](O)C[C@H]1CC[C@@H]1[C@@H]2CC[C@]2(C)C(=O)CC[C@@H]12` the figure was 13.5% (inactive).
